# Measurements from publication PMC7862700, “An all-to-all approach to the identification of sequence-specific readers for epigenetic DNA modifications on cytosine”.
# Experiments:
# Test in all cases: DAPPL (digital affinity profiling via proximity ligation, sequencing); 10 mM Tris-HCl pH 7.5, 50 mM NaCl, 1 mM DTT, 4% glycerol, room temperature, 30 min; GST-TFs on glutathione beads, 16-mer random dsDNA library, 0.1% formaldehyde crosslink after washing; high values mean tight binding
# [1] = target: T1, FLI1 (Homo sapiens, UniProt Q01543 1-452); details: protein: recombinant; tags: N-terminal GST; dsDNA, one strand shown
# T1 sequence: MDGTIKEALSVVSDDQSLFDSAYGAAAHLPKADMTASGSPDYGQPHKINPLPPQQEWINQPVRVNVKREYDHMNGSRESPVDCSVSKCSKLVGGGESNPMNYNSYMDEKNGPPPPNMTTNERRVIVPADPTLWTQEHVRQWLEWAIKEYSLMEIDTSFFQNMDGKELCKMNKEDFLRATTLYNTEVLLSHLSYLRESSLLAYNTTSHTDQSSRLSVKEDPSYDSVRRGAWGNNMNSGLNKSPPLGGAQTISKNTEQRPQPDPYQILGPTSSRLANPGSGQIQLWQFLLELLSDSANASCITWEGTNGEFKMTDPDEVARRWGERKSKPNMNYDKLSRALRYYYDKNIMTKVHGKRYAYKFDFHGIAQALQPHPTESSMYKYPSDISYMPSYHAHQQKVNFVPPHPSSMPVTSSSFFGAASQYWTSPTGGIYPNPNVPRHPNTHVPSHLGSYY
# Method in brief: (§1)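 A tag-only sample was pooled with DNA-barcoded human transcription factors that had been expressed in yeast as GST fusions and captured on glutathione beads. The pools were incubated for 30 min at room temperature with 200 nmole of a random double-stranded 16-mer DNA library in Tris/NaCl/DTT/glycerol buffer, then washed, crosslinked with 0.1% formaldehyde, proximity-ligated (BsaI/T4 ligase, 1 h, 37 °C), PCR-amplified and sequenced on an Illumina NextSeq500. Binding signal is each hexamer's read frequency for a factor divided by its frequency for the tag-only sample.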
# [2] = target: T2, ELK1 (Homo sapiens, UniProt P19419 1-428); details: protein: recombinant; tags: N-terminal GST; dsDNA, one strand shown
# T2 sequence: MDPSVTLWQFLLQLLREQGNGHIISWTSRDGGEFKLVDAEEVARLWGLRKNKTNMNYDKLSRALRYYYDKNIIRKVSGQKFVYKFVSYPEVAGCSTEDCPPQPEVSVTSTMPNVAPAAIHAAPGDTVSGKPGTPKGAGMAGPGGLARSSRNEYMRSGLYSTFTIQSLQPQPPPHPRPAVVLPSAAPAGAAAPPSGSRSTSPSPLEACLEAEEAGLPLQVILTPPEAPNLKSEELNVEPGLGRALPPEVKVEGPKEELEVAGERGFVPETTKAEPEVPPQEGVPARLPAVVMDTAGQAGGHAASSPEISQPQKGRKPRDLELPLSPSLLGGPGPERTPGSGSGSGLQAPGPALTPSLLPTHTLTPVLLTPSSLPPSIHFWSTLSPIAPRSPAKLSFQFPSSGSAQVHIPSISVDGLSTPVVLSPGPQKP
# Method in brief: as §1
# [3] = target: T3, GABPA (Homo sapiens, UniProt Q06546 1-454); details: protein: recombinant; tags: N-terminal GST; dsDNA, one strand shown
# T3 sequence: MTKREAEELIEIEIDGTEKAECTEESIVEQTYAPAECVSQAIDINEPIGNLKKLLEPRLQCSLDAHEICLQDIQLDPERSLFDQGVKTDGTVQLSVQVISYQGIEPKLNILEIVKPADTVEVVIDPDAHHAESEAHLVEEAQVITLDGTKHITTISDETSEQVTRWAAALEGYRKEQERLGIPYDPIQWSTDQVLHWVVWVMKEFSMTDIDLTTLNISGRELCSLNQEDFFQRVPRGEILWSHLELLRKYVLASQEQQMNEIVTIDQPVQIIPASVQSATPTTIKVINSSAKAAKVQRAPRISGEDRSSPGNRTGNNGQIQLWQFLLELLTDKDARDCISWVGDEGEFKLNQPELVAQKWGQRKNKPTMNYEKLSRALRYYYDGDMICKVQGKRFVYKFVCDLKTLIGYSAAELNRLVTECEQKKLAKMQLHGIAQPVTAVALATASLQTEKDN
# Method in brief: as §1
# [4] = target: T4, ERG (Homo sapiens, UniProt P11308 1-479); details: protein: recombinant; tags: N-terminal GST; dsDNA, one strand shown
# T4 sequence: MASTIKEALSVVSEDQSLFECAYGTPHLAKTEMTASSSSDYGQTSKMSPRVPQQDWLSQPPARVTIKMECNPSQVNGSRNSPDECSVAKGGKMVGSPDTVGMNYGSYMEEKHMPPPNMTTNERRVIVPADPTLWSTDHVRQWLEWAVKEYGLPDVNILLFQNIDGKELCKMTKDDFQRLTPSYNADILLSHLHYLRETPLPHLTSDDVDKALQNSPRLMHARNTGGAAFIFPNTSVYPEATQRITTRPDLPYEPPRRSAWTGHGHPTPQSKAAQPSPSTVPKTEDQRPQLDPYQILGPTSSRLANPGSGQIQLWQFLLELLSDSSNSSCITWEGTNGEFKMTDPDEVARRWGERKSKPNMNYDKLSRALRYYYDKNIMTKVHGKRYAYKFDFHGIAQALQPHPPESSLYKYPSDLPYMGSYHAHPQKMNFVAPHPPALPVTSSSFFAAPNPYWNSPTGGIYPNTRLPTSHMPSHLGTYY
# Method in brief: as §1
# [5] = target: ELF1 (Homo sapiens, UniProt P32519 1-619); details: protein: recombinant; tags: N-terminal GST; dsDNA, one strand shown
# Method in brief: as §1
# [6] = target: T5, EHF (Homo sapiens, UniProt Q9NZC4 1-300); details: protein: recombinant; tags: N-terminal GST; dsDNA, one strand shown
# T5 sequence: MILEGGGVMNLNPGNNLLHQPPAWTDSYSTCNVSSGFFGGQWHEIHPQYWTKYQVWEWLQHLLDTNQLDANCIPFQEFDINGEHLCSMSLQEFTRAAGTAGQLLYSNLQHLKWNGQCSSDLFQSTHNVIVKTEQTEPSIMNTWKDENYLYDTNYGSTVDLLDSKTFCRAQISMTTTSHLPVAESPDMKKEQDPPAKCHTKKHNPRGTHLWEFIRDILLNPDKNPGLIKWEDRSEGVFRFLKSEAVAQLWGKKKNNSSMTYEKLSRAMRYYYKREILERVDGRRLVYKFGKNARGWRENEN
# Method in brief: as §1
# [7] = target: SPI1 (Homo sapiens, UniProt P17947 1-270); details: protein: recombinant; tags: N-terminal GST; dsDNA, one strand shown
# Method in brief: as §1
# [8] = target: SPIB (Homo sapiens, UniProt Q01892 1-262); details: protein: recombinant; tags: N-terminal GST; dsDNA, one strand shown
# Method in brief: as §1
# [9] = target: T6, ELK3 (Homo sapiens, UniProt P41970 1-407); details: protein: recombinant; tags: N-terminal GST; dsDNA, one strand shown
# T6 sequence: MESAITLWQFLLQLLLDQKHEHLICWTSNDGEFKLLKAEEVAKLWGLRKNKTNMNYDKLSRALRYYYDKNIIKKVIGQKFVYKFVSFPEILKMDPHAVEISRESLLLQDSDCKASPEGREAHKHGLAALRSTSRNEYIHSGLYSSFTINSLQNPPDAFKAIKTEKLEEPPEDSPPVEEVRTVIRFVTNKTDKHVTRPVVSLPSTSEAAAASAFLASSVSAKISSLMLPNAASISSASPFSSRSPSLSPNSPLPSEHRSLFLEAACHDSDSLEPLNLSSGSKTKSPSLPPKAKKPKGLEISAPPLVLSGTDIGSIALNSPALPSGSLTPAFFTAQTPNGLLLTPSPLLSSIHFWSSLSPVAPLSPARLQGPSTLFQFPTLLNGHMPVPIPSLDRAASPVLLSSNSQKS
# Method in brief: as §1
# [10] = target: T7, FEV (Homo sapiens, UniProt Q99581 1-238); details: protein: recombinant; tags: N-terminal GST; dsDNA, one strand shown
# T7 sequence: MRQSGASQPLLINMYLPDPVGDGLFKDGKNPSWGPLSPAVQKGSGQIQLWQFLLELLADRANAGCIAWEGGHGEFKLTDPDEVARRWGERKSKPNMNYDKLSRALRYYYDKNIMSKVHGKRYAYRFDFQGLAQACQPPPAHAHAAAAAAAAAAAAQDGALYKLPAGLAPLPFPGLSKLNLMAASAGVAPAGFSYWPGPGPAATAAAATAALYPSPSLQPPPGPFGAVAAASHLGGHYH
# Method in brief: as §1
# [11] = target: ETV5 (Homo sapiens, UniProt P41161 1-510); details: protein: recombinant; tags: N-terminal GST; dsDNA, one strand shown
# Method in brief: as §1
# [12] = target: HSF1 (Homo sapiens, UniProt Q00613 1-529); details: protein: recombinant; tags: N-terminal GST; chain copies: 3; dsDNA, one strand shown
# Method in brief: as §1
# [13] = target: T8, SPIC (Homo sapiens, UniProt Q8N5J4 1-248); details: protein: recombinant; tags: N-terminal GST; dsDNA, one strand shown
# T8 sequence: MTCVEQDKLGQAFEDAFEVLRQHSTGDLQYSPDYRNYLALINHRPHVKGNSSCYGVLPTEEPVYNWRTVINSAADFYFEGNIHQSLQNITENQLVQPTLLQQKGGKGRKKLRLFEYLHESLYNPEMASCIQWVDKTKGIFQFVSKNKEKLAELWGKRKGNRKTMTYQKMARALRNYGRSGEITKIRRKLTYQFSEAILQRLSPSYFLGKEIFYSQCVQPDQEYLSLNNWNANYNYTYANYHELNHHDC
# Method in brief: as §1
# [14] = target: ELF4 (Homo sapiens, UniProt Q99607 1-663); details: protein: recombinant; tags: N-terminal GST; dsDNA, one strand shown
# Method in brief: as §1
# [15] = target: T9, ELK4 (Homo sapiens, UniProt P28324-2 1-405); details: protein: recombinant; tags: N-terminal GST; dsDNA, one strand shown
# T9 sequence: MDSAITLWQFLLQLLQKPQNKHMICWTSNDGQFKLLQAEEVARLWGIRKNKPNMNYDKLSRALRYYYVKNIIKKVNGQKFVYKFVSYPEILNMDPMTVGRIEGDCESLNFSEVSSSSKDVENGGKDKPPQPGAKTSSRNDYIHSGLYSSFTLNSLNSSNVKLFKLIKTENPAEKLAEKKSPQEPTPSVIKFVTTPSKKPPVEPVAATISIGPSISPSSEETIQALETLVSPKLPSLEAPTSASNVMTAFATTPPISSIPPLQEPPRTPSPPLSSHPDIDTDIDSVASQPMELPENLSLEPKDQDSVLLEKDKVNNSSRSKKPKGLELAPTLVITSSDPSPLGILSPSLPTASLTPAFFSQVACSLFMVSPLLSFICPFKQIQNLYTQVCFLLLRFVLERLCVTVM
# Method in brief: as §1
# [16] = target: T10, ETV2 (Homo sapiens, UniProt O00321 1-342); details: protein: recombinant; tags: N-terminal GST; dsDNA, one strand shown
# T10 sequence: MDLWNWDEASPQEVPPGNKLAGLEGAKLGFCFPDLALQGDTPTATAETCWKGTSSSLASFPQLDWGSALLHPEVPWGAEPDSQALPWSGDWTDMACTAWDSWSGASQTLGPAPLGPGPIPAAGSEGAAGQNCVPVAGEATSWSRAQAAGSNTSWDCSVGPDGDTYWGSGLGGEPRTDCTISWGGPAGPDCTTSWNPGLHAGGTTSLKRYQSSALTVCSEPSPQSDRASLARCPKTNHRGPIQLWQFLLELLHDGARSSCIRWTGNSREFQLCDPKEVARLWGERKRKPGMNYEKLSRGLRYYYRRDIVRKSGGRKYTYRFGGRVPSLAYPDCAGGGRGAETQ
# Method in brief: as §1
# [17] = target: T11, ELF3 (Homo sapiens, UniProt P78545 1-371); details: protein: recombinant; tags: N-terminal GST; dsDNA, one strand shown
# T11 sequence: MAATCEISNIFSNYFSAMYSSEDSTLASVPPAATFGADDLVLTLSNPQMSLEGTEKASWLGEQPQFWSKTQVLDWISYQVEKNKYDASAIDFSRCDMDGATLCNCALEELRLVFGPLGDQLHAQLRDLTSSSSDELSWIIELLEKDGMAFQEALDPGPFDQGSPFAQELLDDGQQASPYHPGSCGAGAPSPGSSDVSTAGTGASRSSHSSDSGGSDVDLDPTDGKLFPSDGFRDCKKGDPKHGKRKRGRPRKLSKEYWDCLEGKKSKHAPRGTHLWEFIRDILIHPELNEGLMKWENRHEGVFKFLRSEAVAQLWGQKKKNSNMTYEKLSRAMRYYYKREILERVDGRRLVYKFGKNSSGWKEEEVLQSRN
# Method in brief: as §1
# [18] = target: CRX (Homo sapiens, UniProt O43186 1-299); details: protein: recombinant; tags: N-terminal GST; dsDNA, one strand shown
# Method in brief: as §1
# [19] = target: ETV1 (Homo sapiens, UniProt P50549 1-477); details: protein: recombinant; tags: N-terminal GST; dsDNA, one strand shown
# Method in brief: as §1
# Sequence of SPIB (Q01892 whole entry): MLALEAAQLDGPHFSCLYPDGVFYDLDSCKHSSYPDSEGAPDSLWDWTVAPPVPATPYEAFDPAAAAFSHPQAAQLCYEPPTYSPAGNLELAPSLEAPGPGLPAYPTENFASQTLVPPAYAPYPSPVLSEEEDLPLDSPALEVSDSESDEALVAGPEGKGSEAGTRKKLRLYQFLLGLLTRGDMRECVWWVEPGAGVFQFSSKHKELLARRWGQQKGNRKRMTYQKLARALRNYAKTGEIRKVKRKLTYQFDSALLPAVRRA
# Sequence of ETV1 (P50549 whole entry): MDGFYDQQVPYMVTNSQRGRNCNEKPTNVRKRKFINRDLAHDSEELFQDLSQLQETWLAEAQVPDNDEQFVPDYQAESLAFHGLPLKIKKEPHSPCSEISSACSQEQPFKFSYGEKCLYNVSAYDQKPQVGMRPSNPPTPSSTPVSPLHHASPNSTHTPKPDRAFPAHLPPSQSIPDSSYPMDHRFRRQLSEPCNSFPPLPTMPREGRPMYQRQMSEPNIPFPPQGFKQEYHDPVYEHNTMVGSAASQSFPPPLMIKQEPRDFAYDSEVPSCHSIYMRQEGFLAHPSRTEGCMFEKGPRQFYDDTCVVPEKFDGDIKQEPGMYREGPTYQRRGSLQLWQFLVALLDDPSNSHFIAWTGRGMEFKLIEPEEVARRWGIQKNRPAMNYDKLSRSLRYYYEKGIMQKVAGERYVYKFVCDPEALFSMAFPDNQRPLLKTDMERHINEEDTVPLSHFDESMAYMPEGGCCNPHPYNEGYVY
# Sequence of HSF1 (Q00613 whole entry): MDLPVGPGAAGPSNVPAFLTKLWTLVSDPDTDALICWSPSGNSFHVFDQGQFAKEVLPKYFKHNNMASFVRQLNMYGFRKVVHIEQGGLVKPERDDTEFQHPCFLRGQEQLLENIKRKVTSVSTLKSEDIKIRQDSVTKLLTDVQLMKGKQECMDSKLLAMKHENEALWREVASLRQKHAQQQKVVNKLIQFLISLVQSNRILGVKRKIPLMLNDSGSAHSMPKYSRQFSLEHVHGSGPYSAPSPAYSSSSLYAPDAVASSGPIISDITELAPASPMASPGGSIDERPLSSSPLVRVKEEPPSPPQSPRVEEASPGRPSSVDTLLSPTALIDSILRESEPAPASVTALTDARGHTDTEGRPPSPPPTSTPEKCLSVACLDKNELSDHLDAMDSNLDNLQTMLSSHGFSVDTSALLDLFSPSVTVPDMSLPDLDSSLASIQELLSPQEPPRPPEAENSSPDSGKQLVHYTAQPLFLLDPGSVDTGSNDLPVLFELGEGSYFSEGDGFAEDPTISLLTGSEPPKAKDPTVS
# Sequence of ELF1 (P32519 whole entry): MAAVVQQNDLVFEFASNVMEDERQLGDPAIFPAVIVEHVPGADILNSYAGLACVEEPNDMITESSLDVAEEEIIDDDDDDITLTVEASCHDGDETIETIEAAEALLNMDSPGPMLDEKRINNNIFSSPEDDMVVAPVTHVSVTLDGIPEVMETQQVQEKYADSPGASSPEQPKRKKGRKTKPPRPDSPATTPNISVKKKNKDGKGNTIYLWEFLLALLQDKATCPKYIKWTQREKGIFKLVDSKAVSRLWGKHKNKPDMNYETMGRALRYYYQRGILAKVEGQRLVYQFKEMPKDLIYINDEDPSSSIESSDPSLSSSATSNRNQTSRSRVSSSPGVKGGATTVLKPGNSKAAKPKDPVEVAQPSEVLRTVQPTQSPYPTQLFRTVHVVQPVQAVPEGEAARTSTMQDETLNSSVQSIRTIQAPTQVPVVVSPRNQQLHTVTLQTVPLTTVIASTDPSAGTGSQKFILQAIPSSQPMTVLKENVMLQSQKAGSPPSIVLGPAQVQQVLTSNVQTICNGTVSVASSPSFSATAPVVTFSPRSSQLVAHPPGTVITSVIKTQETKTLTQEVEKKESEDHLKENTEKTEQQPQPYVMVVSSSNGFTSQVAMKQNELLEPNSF
# Sequence of CRX (O43186 whole entry): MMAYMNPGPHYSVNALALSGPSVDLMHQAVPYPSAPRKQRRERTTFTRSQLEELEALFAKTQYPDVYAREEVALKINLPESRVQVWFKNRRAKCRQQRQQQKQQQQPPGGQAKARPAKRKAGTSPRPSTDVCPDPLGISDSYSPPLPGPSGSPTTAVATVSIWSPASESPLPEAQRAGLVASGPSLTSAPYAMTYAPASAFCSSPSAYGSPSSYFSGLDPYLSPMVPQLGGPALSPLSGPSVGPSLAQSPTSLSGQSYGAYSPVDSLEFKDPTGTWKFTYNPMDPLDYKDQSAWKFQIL
# Sequence of ELF4 (Q99607 whole entry): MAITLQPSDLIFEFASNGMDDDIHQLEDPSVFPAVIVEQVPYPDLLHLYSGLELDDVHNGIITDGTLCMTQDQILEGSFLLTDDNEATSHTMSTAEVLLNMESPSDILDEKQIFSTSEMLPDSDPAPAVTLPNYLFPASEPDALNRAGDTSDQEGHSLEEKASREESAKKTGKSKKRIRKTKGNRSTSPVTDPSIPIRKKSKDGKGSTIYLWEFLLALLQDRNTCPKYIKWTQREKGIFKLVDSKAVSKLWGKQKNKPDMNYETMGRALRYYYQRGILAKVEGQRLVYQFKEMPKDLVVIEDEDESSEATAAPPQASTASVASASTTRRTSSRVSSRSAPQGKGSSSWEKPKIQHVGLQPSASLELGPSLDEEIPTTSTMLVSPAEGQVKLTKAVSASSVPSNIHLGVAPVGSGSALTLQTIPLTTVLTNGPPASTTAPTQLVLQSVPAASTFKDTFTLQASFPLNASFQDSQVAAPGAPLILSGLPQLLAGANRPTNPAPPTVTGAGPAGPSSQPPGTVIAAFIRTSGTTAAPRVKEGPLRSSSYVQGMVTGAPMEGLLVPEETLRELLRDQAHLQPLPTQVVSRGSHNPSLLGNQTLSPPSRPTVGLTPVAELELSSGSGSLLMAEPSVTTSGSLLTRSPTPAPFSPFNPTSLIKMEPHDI
# Sequence of ETV5 (P41161 whole entry): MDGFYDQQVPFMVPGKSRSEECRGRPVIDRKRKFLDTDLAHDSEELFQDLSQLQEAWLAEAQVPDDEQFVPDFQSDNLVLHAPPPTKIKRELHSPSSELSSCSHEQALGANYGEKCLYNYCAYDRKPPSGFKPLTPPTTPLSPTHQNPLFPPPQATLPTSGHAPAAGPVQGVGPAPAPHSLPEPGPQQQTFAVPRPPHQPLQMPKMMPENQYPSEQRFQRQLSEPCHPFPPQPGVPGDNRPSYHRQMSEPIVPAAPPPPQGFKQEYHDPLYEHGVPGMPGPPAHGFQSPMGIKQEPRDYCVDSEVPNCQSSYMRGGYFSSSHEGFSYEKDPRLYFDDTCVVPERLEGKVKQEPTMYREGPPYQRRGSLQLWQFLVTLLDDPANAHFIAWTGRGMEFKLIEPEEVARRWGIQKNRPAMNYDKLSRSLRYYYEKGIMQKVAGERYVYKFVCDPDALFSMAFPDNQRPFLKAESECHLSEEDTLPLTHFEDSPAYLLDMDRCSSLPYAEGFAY
sequence,measurement,setting,value
TGATCC,binding signal,[1],"1.28 fold enrichment (6-mer frequency, TF over GST control)"
same,binding signal,[2],"1.32 fold enrichment (6-mer frequency, TF over GST control)"
same,binding signal,[3],"1.44 fold enrichment (6-mer frequency, TF over GST control)"
same,binding signal,[4],"1.29 fold enrichment (6-mer frequency, TF over GST control)"
same,binding signal,[5],"1.26 fold enrichment (6-mer frequency, TF over GST control)"
same,binding signal,[6],"1.2 fold enrichment (6-mer frequency, TF over GST control)"
same,binding signal,[7],"1.21 fold enrichment (6-mer frequency, TF over GST control)"
same,binding signal,[8],"1.37 fold enrichment (6-mer frequency, TF over GST control)"
same,binding signal,[9],"1.18 fold enrichment (6-mer frequency, TF over GST control)"
same,binding signal,[10],"1.29 fold enrichment (6-mer frequency, TF over GST control)"
same,binding signal,[11],"1.3 fold enrichment (6-mer frequency, TF over GST control)"
same,binding signal,[12],"1.65 fold enrichment (6-mer frequency, TF over GST control)"
same,binding signal,[13],"1.32 fold enrichment (6-mer frequency, TF over GST control)"
same,binding signal,[14],"1.28 fold enrichment (6-mer frequency, TF over GST control)"
same,binding signal,[15],"1.26 fold enrichment (6-mer frequency, TF over GST control)"
same,binding signal,[16],"1.09 fold enrichment (6-mer frequency, TF over GST control)"
same,binding signal,[17],"1.1 fold enrichment (6-mer frequency, TF over GST control)"
same,binding signal,[18],"2.2 fold enrichment (6-mer frequency, TF over GST control)"
same,binding signal,[19],"1.27 fold enrichment (6-mer frequency, TF over GST control)"
